The nature of experiment [1]: CCTE_Deisenroth_H295R-HTRF_384WELL_CTOX: Cytotoxicity Assessment in CCTE's H295R-HTRF Assay, Deisenroth Lab (AID 2284380; active = hit-call score of the fitted dose curve at least 0.9, where 1 is the maximum). An outline of the steps:
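H295R adrenocortical carcinoma cells plated 24 h, then exposed 48 h to nine-point series 0.001–100 uM final, triplicate, n=5. ATP measured by CellTiter-Glo 2.0 luminescence on same plates after medium collection; loss versus DMSO.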
On the technique in general: Time-resolved FRET reads energy transfer from a long-lived donor to a nearby acceptor.

The nature of experiment [2]: Tanguay_ZF_120hpf_MO24: Oregon State University Tanguay Lab 24 Hour Post-fertilization zebrafish Assay for Mortality (AID 2284389). An outline of the steps:
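Dechorionated wild-type zebrafish embryos, 1 per well, statically exposed from 6 hpf at 28C, 0.64% DMSO final. Mortality scored as binary present/absent at 24 hpf by brightfield microscopy, relative to DMSO.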

Experiment [3] in a line: Tanguay_ZF_120hpf_DP24: Oregon State University Tanguay Lab 24 Hour Post-fertilization zebrafish Assay for Delayed Development (AID 2284390). An outline of the steps: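 Dechorionated 5D wild-type zebrafish embryos exposed statically from 6 hpf, one per well, 0.64% DMSO final, 28 C, sealed and dark. Developmental progression scored at 24 hpf by brightfield as binary present/absent; dead embryos excluded.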

The nature of experiment [4]: Tanguay_ZF_120hpf_CRAN: Oregon State University Tanguay Lab 120 Hour Post-fertilization zebrafish Assay for Craniofacial Malformation (AID 2284397). An outline of the steps:
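Dechorionated Tropical 5D wild-type zebrafish embryos, one per well, were statically exposed from 6 to 120 hpf at 28C in 0.64% DMSO, with 5uM trimethyltin chloride as positive control. Craniofacial malformation was scored present/absent by brightfield microscopy, relative to DMSO.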

Experiment [5] can be described thus: Tanguay_ZF_120hpf_AXIS: Oregon State University Tanguay Lab 120 Hour Post-fertilization zebrafish Assay for Axial Malformation (AID 2284398). Summed up: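 Dechorionated 5D wild-type zebrafish embryos exposed statically, one per well, from 6 to 120 hpf at 28C, 0.64% DMSO. Axial malformation scored as present/absent by brightfield microscopy at 120 hpf; dead embryos not scored.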

A short description of experiment [6]: Tanguay_ZF_120hpf_MORT: Oregon State University Tanguay Lab 120 Hour Post-fertilization zebrafish Assay for Mortality (AID 2284399). Summed up:
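Dechorionated wild-type Tropical 5D zebrafish embryos, one per well from 6 hpf, static exposure to 120 hpf at 28C in sealed dark plates, 0.64% DMSO final. Mortality scored as binary by brightfield at 24 and 120 hpf.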

Experiment [7] in a line: Tanguay_ZF_120hpf_EDEM: Oregon State University Tanguay Lab 120 Hour Post-fertilization zebrafish Assay for Edema Malformation (AID 2284400). An outline of the steps: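 Dechorionated Tropical 5D wild-type embryos, one per well, statically exposed from 6 to 120 hpf at 28C in 0.64% DMSO. Edema scored present/absent by brightfield microscopy at 120 hpf; dead embryos not scored; fit versus DMSO.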

Experiment [8] can be described thus: Tanguay_ZF_120hpf_MUSC: Oregon State University Tanguay Lab 120 Hour Post-fertilization zebrafish Assay for Muscle Malformation (AID 2284401). Summed up: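 Dechorionated Tropical 5D wild-type zebrafish embryos exposed statically from 6 to 120 hpf at 28C, one per well, in 0.64% DMSO. Muscle malformation scored present/absent by brightfield microscopy at 120 hpf, fitted against DMSO.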

Experiment [9] is described as follows: Tanguay_ZF_120hpf_BRN: Oregon State University Tanguay Lab 120 Hour Post-fertilization zebrafish Assay for Brain Region Malformation (AID 2284402). An outline of the steps:
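Dechorionated wild-type Tropical 5D zebrafish embryos exposed statically from 6 to 120 hpf at 28C, one per well, 0.64% DMSO final. Brain malformation scored at 120 hpf by brightfield as present/absent; dead embryos not scored.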

Experiment [10] in a line: Tanguay_ZF_120hpf_TCHR: Oregon State University Tanguay Lab 120 Hour Post-fertilization zebrafish Assay for Touch Responsive (AID 2284403). An outline of the steps:
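Dechorionated Tropical 5D wild-type zebrafish embryos, one per well from 6 hpf, were statically exposed to 120 hpf at 28 °C (0.64% DMSO). Touch response was scored present/absent at 120 hpf and not scored in dead larvae.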

Experiment [11] can be described thus: Tanguay_ZF_120hpf_ANY: Oregon State University Tanguay Lab 120 Hour Post-fertilization zebrafish Assay for Any Mortality and Malformation (AID 2284404). An outline of the steps: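 Dechorionated Tropical 5D wild-type embryos, one per well from 6 hpf, static exposure in sealed, dark plates at 28C until 120 hpf, 0.64% DMSO final. Brightfield scoring of mortality and malformations as binary presence/absence, pooling 13 morphology endpoints.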

Experiment [12] is described as follows: CCTE_Padilla_ZF_Score.Craniofacial: CCTE's 144 Hour Post-fertilization zebrafish Assay Score for Craniofacial Malformation, Padilla Lab (AID 2284405). Summed up: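 Wild-type zebrafish embryos (with chorions), one per well in 10% Hanks', were dosed at 6–8 hpf in sealed plates and kept at 26C. They were rinsed at 5 dpf. At 6 dpf two blinded assessors scored craniofacial malformations by brightfield stereomicroscopy.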

Experiment [13] is described as follows: CCTE_Padilla_ZF_Score.Edema: CCTE's 144 Hour Post-fertilization zebrafish Assay Score for Edema Malformation, Padilla Lab (AID 2284406). Summed up:
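Wild-type zebrafish embryos, one per well in Hanks' solution, dosed at 6-8 hpf, sealed and reared at 26C on a 14:10 h cycle; rinsed on 5 dpf. At 6 dpf, blinded assessors scored edema by stereomicroscopy.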

Experiment [14] is described as follows: CCTE_Padilla_ZF_Score.Spine: CCTE's 144 Hour Post-fertilization zebrafish Assay Score for Spine Malformation, Padilla Lab (AID 2284407). Summed up:
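Wild-type zebrafish embryos, one per well in Hanks' solution, dosed at 6–8 hpf in sealed plates at 26C, 14:10 h light:dark; rinsed at 5 dpf. Two blinded assessors scored spinal defects by stereomicroscopy at 6 dpf; fitted versus DMSO.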

Experiment [15] in a line: CCTE_Padilla_ZF_Score.Swim_bladder: CCTE's 144 Hour Post-fertilization zebrafish Assay Score for Swim Bladder Malformation, Padilla Lab (AID 2284408). Summed up: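 Wild-type zebrafish embryos, one per well in 10% Hanks', dosed at 6–8 hpf, sealed, reared at 26C and rinsed at 5 dpf. Blinded assessors scored uninflated swim bladder by stereomicroscopy at 6 dpf, relative to DMSO.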

A short description of experiment [16]: CCTE_Padilla_ZF_Score.Position: CCTE's 144 Hour Post-fertilization zebrafish Assay Score for Position, Padilla Lab (AID 2284409). Summed up:
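Wild-type zebrafish embryos (with chorions) exposed singly from 6–8 hpf in sealed wells of Hanks' solution at 26C, rinsed at 5 dpf. At 6 dpf, blinded assessors scored abnormal water-column position by brightfield stereomicroscopy, relative to DMSO.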

A short description of experiment [17]: CCTE_Padilla_ZF_Score.Living: CCTE's 144 Hour Post-fertilization zebrafish Assay Score for Viability, Padilla Lab (AID 2284410).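 Also: larval death at 6 dpf judged by absent heartbeat or coagulation.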 An outline of the steps: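 Wild-type zebrafish embryos were exposed singly from 6–8 hpf in sealed wells of Hanks' solution at 26C, then rinsed at 5 dpf. At 6 dpf, blinded assessors scored mortality (no heartbeat or coagulation) by stereomicroscopy, fitted against DMSO.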

Experiment [18] can be described thus: CCTE_Padilla_ZF_Score.General: CCTE's 144 Hour Post-fertilization zebrafish Assay Score for General Malformation, Padilla Lab (AID 2284411). An outline of the steps: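 Wild-type zebrafish embryos were plated singly at 6-8 hpf in 10% Hanks' and exposed in sealed wells at 26C until rinsed on 5 dpf. At 6 dpf two blinded assessors scored mortality, hatching and malformations by stereomicroscopy; gain-of-signal versus DMSO.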

Experiment [19] can be described thus: CCTE_Padilla_ZF_Score.Tail: CCTE's 144 Hour Post-fertilization zebrafish Assay Score for Tail Malformation, Padilla Lab (AID 2284414). An outline of the steps:
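Wild-type zebrafish embryos, one per well in 200 uL 10% Hanks', dosed at 6-8 hpf, sealed, and kept at 26 C on a 14:10 h light cycle. Chemical was rinsed out at 5 dpf. Blinded brightfield scoring of tail defects followed at 6 dpf.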

A short description of experiment [20]: CCTE_Padilla_ZF_Score.Blood_pooling: CCTE's 144 Hour Post-fertilization zebrafish Assay Score for Blood Pooling, Padilla Lab (AID 2284415). Summed up:
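Wild-type outbred zebrafish embryos, one per well in 10% Hanks', exposed from 6–8 hpf in sealed plates at 26C on 14:10 h light:dark, rinsed at 5 dpf. Blinded stereomicroscope scoring of blood pooling at 6 dpf; gain-of-signal versus DMSO.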

For two compounds, outcome and AC50 results are on record in PubChem BioAssay (EPA / NIEHS).

Active and inactive are the calls of the source. The calls were made as follows, unless noted: active = hit-call score of the fitted dose curve at least 0.9, where 1 is the maximum; inactive = score below 0.9.

`O=[N+]([O-])c1ccc(Oc2ccc(Cl)cc2Cl)cc1`: the compound was called inactive in experiment [1].
In general, AC50 refers to the concentration at which the activity in the assay is half-maximal. Turning to `CCNS(=O)(=O)C(F)(F)C(F)(F)C(F)(F)C(F)(F)C(F)(F)C(F)(F)C(F)(F)C(F)(F)F`, the compound was classed as inactive in experiment [2], in experiment [3], in experiment [6], in experiment [8], in experiment [9] and in experiment [10]. Also, the call in experiment [12], in experiment [14], in [16], in [19] and in [20] was inactive. Also, the AC50 was 75.6 µM (active) in experiment [4]; 70.1 µM (active) in [5]; 62.9 µM (active) in experiment [7]; 62.1 µM (active) in experiment [11]; 2.86 µM (active) in [13]; 3.57 µM (active) in [15]. The AC50 in experiment [17] is 22.2 µM (active); in experiment [18], 3.11 µM (active).
